Calls of active or inactive are those of the source.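 The calls were made as follows: active = a band for the stress protein GRP78 appears on a western blot of treated cells; inactive = no band seen on the blot.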

The nature of this assay: Hit Validation Western Blot Assay for Inducers of ERSR: Assessment of GRP78 Upregulation. Conditions: cells, 4-24 h. An excerpt: Primary protein unfolding takes place for many diseases, including diabetes and hypoxia, , and triggers a reaction in the cells called ER stress response (ERSR). ). ERSR is designed as a repair mechanism, but ultimately leads to cell death via apoptosis if conditions triggering protein unfolding persist (1). The molecular clue to ERSR activation is the enhancement of the expression of key molecular chaperones, including the glucose regulated protein (GRP) 78. GRP78 is the main sensor for protein folding and the main actuator of the ERSR. In a collaboration between the Southern Research Institute and the NIH Chemical Genomics Center, a cell based screen was developed that reliably uses GRP78 as a sensor to identify small molecules as inducers of ERSR. In resting conditions, GRP78 binds proteins and acts as a natural repressor. Once unfolded proteins are present in the ER, GRP78 releases some of the repressors and binds to the unfolded proteins. The release of the repressors executes the ERSR program. Using a human glioma cell line in a miniaturized, luminescent format, a high-throughput screen was developed to identify actuators of the ERSR. In this assay, hits identified in the primary ERSR screen were characterized for their effects on wild type GRP78 upregulation using a western blot secondary assay. NIH Chemical Genomics Center [NCGC] […]
A general note: In western blotting, separated proteins are transferred to a membrane and probed.
Regarding `Cc1noc(C)c1C(=O)N1CCC2(CCCN(C(c3ccccc3)c3ccccc3)C2)CC1`, the outcome is “active; yes”.

The record behind these values is PubChem BioAssay AID624498 (National Center for Advancing Translational Sciences (NCATS), 2012).
